The record followed here is the supplement of paper PMC10849652.

The full data set covers some 7,900 targets. This sample favours those with a hit. About 0.6% of all pairs of compound and target were hits.

Chain of UniProt Q9Y496 (Q9Y496 whole entry, looked up): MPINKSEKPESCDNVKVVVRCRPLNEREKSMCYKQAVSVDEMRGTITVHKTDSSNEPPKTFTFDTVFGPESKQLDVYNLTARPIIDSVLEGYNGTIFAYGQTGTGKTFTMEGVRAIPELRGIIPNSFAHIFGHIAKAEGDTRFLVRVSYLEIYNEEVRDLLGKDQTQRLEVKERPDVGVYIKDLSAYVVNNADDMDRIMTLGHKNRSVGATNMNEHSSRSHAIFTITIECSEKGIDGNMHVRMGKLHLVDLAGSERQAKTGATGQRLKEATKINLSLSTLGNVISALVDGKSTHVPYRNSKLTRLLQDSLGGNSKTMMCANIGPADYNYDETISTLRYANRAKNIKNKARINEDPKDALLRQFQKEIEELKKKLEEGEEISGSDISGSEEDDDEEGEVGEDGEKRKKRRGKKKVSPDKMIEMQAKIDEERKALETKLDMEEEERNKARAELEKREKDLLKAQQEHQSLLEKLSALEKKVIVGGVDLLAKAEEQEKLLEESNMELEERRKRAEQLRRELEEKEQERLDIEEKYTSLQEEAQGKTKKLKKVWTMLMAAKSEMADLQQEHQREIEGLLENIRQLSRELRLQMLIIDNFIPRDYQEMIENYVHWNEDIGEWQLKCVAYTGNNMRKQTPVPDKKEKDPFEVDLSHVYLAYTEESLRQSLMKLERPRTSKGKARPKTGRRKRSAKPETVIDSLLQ
Chain of UniProt Q9H0C8 (Q9H0C8 whole entry, looked up): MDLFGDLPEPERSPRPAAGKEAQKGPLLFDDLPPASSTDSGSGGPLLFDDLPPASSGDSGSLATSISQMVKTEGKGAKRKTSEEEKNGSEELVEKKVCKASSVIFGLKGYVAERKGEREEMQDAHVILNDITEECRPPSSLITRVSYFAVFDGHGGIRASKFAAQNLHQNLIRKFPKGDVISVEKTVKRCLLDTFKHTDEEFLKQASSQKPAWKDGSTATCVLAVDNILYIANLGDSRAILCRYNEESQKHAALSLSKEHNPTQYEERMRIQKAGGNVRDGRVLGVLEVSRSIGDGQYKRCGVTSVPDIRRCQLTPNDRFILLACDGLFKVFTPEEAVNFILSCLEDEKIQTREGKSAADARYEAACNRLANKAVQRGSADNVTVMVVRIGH
Chain of UniProt Q14624 (Q14624 whole entry, looked up): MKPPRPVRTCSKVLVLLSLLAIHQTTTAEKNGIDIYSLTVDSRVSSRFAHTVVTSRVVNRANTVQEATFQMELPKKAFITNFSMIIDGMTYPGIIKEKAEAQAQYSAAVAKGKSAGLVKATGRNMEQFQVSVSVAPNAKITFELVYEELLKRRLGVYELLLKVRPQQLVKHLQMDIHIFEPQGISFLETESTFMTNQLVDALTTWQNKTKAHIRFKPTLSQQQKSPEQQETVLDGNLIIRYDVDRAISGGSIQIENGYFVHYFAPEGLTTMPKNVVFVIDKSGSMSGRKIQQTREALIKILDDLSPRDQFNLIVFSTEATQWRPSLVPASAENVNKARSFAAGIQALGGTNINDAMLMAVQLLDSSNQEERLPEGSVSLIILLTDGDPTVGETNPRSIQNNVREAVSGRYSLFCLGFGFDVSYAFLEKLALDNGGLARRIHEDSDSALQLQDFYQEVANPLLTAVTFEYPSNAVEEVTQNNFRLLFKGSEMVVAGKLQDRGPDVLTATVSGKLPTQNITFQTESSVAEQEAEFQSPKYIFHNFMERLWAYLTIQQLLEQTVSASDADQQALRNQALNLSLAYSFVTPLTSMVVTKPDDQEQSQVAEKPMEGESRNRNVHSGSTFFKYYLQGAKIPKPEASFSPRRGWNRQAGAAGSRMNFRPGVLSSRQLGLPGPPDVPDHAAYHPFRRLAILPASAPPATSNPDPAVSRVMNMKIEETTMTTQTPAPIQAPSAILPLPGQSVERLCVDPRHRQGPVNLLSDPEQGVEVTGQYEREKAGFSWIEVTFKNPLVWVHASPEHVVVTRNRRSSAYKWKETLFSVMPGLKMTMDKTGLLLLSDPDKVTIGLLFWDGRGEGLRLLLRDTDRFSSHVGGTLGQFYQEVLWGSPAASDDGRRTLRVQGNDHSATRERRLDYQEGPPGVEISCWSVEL
Chain of UniProt Q9Y2E5 (Q9Y2E5 whole entry, looked up): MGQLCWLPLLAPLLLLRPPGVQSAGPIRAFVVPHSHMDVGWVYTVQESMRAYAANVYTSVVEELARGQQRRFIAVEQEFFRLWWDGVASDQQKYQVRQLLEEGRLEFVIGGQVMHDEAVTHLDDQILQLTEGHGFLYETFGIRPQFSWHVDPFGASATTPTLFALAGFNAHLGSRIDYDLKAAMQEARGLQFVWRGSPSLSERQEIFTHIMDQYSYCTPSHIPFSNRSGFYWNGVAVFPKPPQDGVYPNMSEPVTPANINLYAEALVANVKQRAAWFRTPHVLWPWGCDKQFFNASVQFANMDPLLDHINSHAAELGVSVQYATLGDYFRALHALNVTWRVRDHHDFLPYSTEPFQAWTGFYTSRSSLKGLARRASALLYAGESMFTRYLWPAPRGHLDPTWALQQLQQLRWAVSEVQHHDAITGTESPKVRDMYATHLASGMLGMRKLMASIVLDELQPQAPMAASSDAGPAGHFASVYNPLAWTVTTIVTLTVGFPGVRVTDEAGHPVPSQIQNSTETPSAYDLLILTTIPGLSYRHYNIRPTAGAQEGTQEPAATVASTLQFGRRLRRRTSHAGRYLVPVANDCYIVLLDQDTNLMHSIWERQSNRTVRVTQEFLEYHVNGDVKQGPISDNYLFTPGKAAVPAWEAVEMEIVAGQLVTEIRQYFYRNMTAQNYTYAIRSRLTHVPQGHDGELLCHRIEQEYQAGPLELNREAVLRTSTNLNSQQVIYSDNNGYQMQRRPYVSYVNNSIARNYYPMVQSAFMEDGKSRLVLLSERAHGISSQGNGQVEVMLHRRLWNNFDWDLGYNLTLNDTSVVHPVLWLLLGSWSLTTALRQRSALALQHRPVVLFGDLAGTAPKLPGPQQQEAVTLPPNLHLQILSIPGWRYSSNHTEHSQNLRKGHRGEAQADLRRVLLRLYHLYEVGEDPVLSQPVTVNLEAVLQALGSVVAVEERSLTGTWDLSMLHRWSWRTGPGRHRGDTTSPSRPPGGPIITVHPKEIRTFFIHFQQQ
Chain of UniProt Q8WV07 (Q8WV07 whole entry, looked up): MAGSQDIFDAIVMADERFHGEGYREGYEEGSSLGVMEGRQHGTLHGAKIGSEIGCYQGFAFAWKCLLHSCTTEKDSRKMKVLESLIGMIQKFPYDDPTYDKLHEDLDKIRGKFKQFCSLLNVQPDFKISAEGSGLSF
Chain of UniProt P01116 (P01116 whole entry, looked up): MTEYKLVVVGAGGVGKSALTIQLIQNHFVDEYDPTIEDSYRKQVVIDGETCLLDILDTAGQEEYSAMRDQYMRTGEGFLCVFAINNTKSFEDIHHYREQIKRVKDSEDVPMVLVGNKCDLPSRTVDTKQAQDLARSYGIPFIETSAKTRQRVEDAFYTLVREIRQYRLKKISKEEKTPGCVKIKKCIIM
Chain of UniProt P01130 (P01130 whole entry, looked up): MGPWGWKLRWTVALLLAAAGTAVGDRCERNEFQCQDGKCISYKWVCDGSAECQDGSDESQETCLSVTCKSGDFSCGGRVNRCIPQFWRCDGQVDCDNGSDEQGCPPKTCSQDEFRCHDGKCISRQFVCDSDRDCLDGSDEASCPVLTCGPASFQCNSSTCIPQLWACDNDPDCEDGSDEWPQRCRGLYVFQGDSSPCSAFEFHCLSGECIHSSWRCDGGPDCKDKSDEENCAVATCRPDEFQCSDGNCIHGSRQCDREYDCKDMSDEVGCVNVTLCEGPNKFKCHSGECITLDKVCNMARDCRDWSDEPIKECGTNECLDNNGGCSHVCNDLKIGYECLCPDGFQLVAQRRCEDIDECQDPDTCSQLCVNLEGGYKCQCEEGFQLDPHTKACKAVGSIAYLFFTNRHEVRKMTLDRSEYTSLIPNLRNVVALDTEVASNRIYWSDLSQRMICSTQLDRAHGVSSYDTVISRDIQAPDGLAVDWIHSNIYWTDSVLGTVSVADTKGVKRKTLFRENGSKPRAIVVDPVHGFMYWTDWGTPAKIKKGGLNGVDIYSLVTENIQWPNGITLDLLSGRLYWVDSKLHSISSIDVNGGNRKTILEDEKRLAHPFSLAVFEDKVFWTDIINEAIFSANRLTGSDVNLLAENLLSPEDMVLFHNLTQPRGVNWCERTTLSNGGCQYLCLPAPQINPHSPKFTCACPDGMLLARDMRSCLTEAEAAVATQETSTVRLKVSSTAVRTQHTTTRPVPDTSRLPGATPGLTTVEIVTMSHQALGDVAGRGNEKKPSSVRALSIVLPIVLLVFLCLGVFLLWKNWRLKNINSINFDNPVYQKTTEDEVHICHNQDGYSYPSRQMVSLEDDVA

Compound in one assay: C#Cc1cccc(Nc2ncnc3cc(OCCOC)c(OCCOC)cc23)c1 [erlotinib]
As to the kind of experiment: log2 fold change, soluble protein after heating vs DMSO (PISA); higher = thermal stabilisation; K562 cells, 10 uM, 30 min; active = over 0.2 and 3.5 SD of the protein, either way, in both replicates (recomputed). In short, it runs like this: (§1)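 Thermal stability values are relative to control samples and come from duplicates. They are expressed as log2 fold changes. For measurement, K562 cells (2×10^6 cells/mL) received 10 μM compound for 30 min, and aliquots were heated for 3 min over 48°C-58°C, pooled, and extracted at 4°C in PBS with 0.5% NP-40. Soluble protein, the supernatant after 21,000xg for 90 min, was quantified by TMTpro 16plex LC-MS/MS with equalised channel sums.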
On to KPNA6 (UniProt O60684), for which the log2 fold change was 0.077 (inactive).
Same read-out and setting: for KDM3B (UniProt Q7LBC6) the value was 0.029 (inactive); for LMBRD2 (UniProt Q68DH5), 0.015 (inactive).
With ME2 (UniProt P23368), the log2 fold change is -0.017 (inactive).
The same measure, in the same setting: for ILKAP (UniProt Q9H0C8) the value was 0.096 (inactive); for MFN2 (UniProt O95140), 0.027 (inactive); for INPP5B (UniProt P32019), -0.027 (inactive).
Still for that read-out and setting: for LARP1 (UniProt Q6PKG0) the value was -0.051 (inactive); for MIER1 isoform 12 (UniProt Q8N108), 0.399 (active); for L2HGDH (UniProt Q9H9P8), 0.027 (inactive).
On the same count and under the same terms, then KRAS isoform 2 (UniProt P01116), with -0.035 (inactive).
As to LTO1 (UniProt Q8WV07), the log2 fold change is -0.095 (inactive).
Same read-out and setting: then MFN1 (UniProt Q8IWA4), with -0.002 (inactive).
Same read-out and setting: then IKZF1 (UniProt Q13422), with -0.005 (inactive).
Same read-out and setting: for MAP3K7 (UniProt O43318) the value was 0.078 (inactive); for KIF3A (UniProt Q9Y496), -0.222 (inactive).
Consider IMMT isoform 4 (UniProt Q16891), for which the log2 fold change was -0.027 (inactive).
Same read-out and setting: for LDLR (UniProt P01130) the value was -0.035 (inactive).
As for LMNA (UniProt P02545), the log2 fold change is -0.025 (inactive).
Same read-out and setting: then MAGI1 (UniProt Q96QZ7), with -0.022 (inactive); and MAP3K4 isoform 2 (UniProt Q9Y6R4), with -0.027 (inactive).
On the same count and under the same terms, for IWS1 (UniProt Q96ST2) the value was 0.029 (inactive); for INTS5 (UniProt Q6P9B9), -0.027 (inactive); for KLHDC4 (UniProt Q8TBB5), -0.066 (inactive).
On the same count and under the same terms, for LSS (UniProt P48449) the value was 0.293 (inactive); for MAN2B2 (UniProt Q9Y2E5), -0.035 (inactive); for KHDC4 (UniProt Q7Z7F0), -0.005 (inactive).
Take MCCC2 (UniProt Q9HCC0): the log2 fold change is 0.019 (inactive).
In the case of MAPKAPK5 (UniProt Q8IW41), the log2 fold change is 0.249 (active).
Same read-out and setting: then JMJD6 isoform 3 (UniProt Q6NYC1), with -0.009 (inactive).
Still for that read-out and setting: for LARP4B (UniProt Q92615) the value was -0.016 (inactive).
The same measure, in the same setting: then LEO1 (UniProt Q8WVC0), with 0.132 (inactive); and KDM1A isoform 2 (UniProt O60341), with 0.059 (inactive); and MFSD5 isoform 2 (UniProt Q6N075), with 0.147 (inactive).
Regarding ITIH4 (UniProt Q14624), the log2 fold change is -0.026 (inactive).
On the same count and under the same terms, for LARP4 isoform 4 (UniProt Q71RC2) the value was 0.015 (inactive); for LTV1 (UniProt Q96GA3), -0.079 (inactive); for LIAS (UniProt O43766), 0.068 (inactive).

Compound in the next assay: C/C(=N\NC(=O)C1=CC(=CC=C1)S(=O)(=O)N2CCOCC2)/C3=C(C=CC(=C3)Cl)O
Described as above. An outline of the steps: as §1
Turning to KPNA6 (UniProt O60684), the log2 fold change is 0.108 (inactive).
Regarding KDM3B (UniProt Q7LBC6), the log2 fold change is 0.051 (inactive).
As for LMBRD2 (UniProt Q68DH5), the log2 fold change is -0.007 (inactive).
Still for that read-out and setting: then ME2 (UniProt P23368), with -0.017 (inactive).
The same measure, in the same setting: for ILKAP (UniProt Q9H0C8) the value was 0.26 (inactive); for MFN2 (UniProt O95140), 0.049 (inactive); for INPP5B (UniProt P32019), 0.056 (inactive).
On the same count and under the same terms, then LARP1 (UniProt Q6PKG0), with 0.002 (inactive); and MIER1 isoform 12 (UniProt Q8N108), with 0.009 (inactive); and L2HGDH (UniProt Q9H9P8), with 0.169 (inactive).
Take KRAS isoform 2 (UniProt P01116): the log2 fold change was -0.011 (inactive).
The same measure, in the same setting: for LTO1 (UniProt Q8WV07) the value was 0.072 (inactive); for MFN1 (UniProt Q8IWA4), -0.026 (inactive); for IKZF1 (UniProt Q13422), -0.018 (inactive).
On the same count and under the same terms, for MAP3K7 (UniProt O43318) the value was 0.009 (inactive).
Still for that read-out and setting: for KIF3A (UniProt Q9Y496) the value was -0.06 (inactive); for IMMT isoform 4 (UniProt Q16891), 0.026 (inactive).
Consider LDLR (UniProt P01130), for which the log2 fold change was 0.003 (inactive).
On the same count and under the same terms, then LMNA (UniProt P02545), with 0.116 (inactive); and MAGI1 (UniProt Q96QZ7), with 0 (inactive); and MAP3K4 isoform 2 (UniProt Q9Y6R4), with 0.019 (inactive).
The same measure, in the same setting: then IWS1 (UniProt Q96ST2), with 0.029 (inactive).
On the same count and under the same terms, then INTS5 (UniProt Q6P9B9), with 0.025 (inactive).
As for KLHDC4 (UniProt Q8TBB5), the log2 fold change was -0.075 (inactive).
The same measure, in the same setting: for LSS (UniProt P48449) the value was 0.073 (inactive); for MAN2B2 (UniProt Q9Y2E5), 0.005 (inactive); for KHDC4 (UniProt Q7Z7F0), 0.14 (inactive).
The same measure, in the same setting: for MCCC2 (UniProt Q9HCC0) the value was 0.123 (inactive); for MAPKAPK5 (UniProt Q8IW41), -0.249 (inactive); for JMJD6 isoform 3 (UniProt Q6NYC1), 0.011 (inactive).
As for LARP4B (UniProt Q92615), the log2 fold change is 0.032 (inactive).
Consider LEO1 (UniProt Q8WVC0), for which the log2 fold change is 0.108 (inactive).
Same read-out and setting: for KDM1A isoform 2 (UniProt O60341) the value was 0.039 (inactive).
The same measure, in the same setting: then MFSD5 isoform 2 (UniProt Q6N075), with 0.057 (inactive); and ITIH4 (UniProt Q14624), with -0.072 (inactive).
On the same count and under the same terms, for LARP4 isoform 4 (UniProt Q71RC2) the value was 0.007 (inactive); for LTV1 (UniProt Q96GA3), -0.073 (inactive); for LIAS (UniProt O43766), -0.24 (active).
